Reference: ChEMBL document CHEMBL1201862, “PubChem BioAssay data set” (2004)
The whole screen tested about 400,000 compounds, of which about 2,100 (0.53%) were called active. Inconclusive results (about 14%) are left out. The rule behind the calls is not given here. The list comes from a sample in which actives are over-represented; it also holds similar structures and randomly drawn compounds.

Molecular target: Ataxin-2 (Homo sapiens) (UniProt Q99700)
Assay: qHTS for Inhibitors of ATXN expression.
Assay type: functional

Chain of Ataxin-2 (Homo sapiens) (Q99700 whole entry): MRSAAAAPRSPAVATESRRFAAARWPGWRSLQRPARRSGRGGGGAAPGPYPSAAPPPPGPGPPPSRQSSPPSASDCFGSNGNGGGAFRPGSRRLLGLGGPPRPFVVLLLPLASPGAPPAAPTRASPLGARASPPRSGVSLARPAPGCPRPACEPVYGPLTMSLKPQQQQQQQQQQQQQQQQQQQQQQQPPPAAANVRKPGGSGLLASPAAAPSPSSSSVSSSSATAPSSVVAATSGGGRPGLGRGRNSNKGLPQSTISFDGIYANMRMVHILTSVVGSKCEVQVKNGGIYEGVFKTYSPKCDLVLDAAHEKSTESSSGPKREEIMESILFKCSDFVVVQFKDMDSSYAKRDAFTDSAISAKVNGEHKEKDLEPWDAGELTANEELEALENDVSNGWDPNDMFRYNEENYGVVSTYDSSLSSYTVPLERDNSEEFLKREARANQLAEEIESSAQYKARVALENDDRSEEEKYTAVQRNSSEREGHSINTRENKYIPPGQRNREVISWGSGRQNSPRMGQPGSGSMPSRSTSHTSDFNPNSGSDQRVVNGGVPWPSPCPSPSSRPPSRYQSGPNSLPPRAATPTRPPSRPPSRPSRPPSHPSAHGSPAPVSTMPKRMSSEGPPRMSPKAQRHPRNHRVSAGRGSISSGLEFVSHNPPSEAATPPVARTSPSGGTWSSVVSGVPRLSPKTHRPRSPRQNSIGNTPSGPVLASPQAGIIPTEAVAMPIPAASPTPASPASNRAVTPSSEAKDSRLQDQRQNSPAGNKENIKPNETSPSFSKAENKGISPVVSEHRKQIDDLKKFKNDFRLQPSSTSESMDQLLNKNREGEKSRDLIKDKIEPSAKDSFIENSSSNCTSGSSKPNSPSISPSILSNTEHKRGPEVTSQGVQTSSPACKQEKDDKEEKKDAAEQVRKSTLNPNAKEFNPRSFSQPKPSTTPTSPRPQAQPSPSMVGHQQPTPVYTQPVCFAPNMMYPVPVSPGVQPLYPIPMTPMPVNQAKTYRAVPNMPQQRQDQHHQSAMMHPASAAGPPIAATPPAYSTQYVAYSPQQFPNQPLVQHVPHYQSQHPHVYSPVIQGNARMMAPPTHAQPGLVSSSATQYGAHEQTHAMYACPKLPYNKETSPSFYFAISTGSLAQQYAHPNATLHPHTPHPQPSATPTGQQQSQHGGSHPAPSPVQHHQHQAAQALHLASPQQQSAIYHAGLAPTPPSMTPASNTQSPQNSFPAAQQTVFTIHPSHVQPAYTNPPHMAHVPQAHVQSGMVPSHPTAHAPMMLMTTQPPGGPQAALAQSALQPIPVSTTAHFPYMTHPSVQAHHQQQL

Row | Structure (SMILES) | Potency
1 | COc1cccc(CN2C(=O)c3cccc(N)c3C2=O)c1 | inactive
2 | N#Cc1cc2c(=O)n3ccccc3nc2n(Cc2cccnc2)c1=O | inactive
3 | CN1C(=O)c2cccc3c(N)ccc(c23)C1=O | inactive
4 | Cc1ccc(Cn2c(=N)c(C(=O)NCC3CCCO3)cc3c(=O)n4cccc(C)c4nc32)cc1 (stereo not drawn) | inactive
5 | COC(=O)c1cc(S(=O)(=O)N2CCN(Cc3ccccc3)CC2)cn1C | inactive
6 | Oc1ccc(N=Nc2ccc3c(c2)OCCO3)c2ncccc12 | 15.8 µM (active)
7 | COc1ccc(OCC(O)Cn2c(=N)n(Cc3ccccc3)c3ccccc32)cc1 (stereo not drawn) | 35.5 µM (active)
8 | COc1cc(/C=C2/C(=O)c3cccc([N+](=O)[O-])c3C2=O)c(Br)cc1O | 22.4 µM (active)
9 | Cn1c(=O)c(/C=C/c2ccc(F)cc2)nc2ccccc21 | inactive
10 | CN(Cc1ccccc1)c1ccc(C(CC(N)=O)NC(=O)Cc2ccc(Br)cc2)cc1[N+](=O)[O-] (stereo not drawn) | 35.5 µM (active)
11 | CC(CCc1ccco1)NC(=O)Cn1ncc2c(=O)oc3ccccc3c21 (stereo not drawn) | inactive
12 | Cn1c2ccccc2c(=O)c2c(=O)n(C3CCCCCC3)c(C3CCCCC3)nc21 | inactive
13 | COc1ccc(C)cc1NCc1ccc([N+](=O)[O-])cc1 | inactive
14 | COC(=O)Cc1c(C)c2cc3c(c(C)c2oc1=O)OCN(CCc1ccc(F)cc1)C3 | inactive
15 | COC(=O)c1ccc(CO/N=C/c2ccc(OC)cc2)o1 | inactive
16 | Nc1ccc2[nH]c(-c3ccc(-c4nc5cc(N)ccc5[nH]4)cc3)nc2c1 | inactive
17 | Oc1nc2ccccc2nc1-c1nnnn1Cc1ccccc1 | inactive
18 | Cc1cc(N2CCN(C)CC2)nc2ccc(NC(=O)Nc3cccc(Cl)c3)cc12 | 31.6 µM (active)
19 | Cc1cc(O)c(C(C)C)cc1C1(c2cc(C(C)C)c(O)cc2C)OC(=O)c2ccccc21 | 31.6 µM (active)
20 | O=C(CN(c1ccc(Br)cc1)S(=O)(=O)c1ccc(Cl)c([N+](=O)[O-])c1)NCC1CCCO1 (stereo not drawn) | 31.6 µM (active)
21 | Cc1cc(/N=C/C=C2/N(C)c3ccccc3C2(C)C)n(CCC#N)n1 | 15.8 µM (active)
22 | COc1ccc(/C=c2\s/c(=C(/C#N)C(=O)NCc3ccco3)n(-c3ccccc3)c2=O)cc1 | inactive
23 | C/C(=N/NC(=O)c1ccncc1)c1cc2ccc(O)cc2oc1=O | inactive
24 | COc1ccccc1CCNC(=O)C(=O)NCC1OCCN1S(=O)(=O)c1ccc([N+](=O)[O-])cc1 (stereo not drawn) | inactive
25 | CCCCCC(=O)N1C[C@H](n2cc(COC(=O)c3ccccc3)nn2)[C@@H](O)C[C@@H]1c1ccc(Cl)cc1 | 39.8 µM (active)

Row | Structure (SMILES) | Potency
26 | Cc1ccc(N2CCN(S(=O)(=O)c3nnc(NC(=O)c4ccco4)s3)CC2)cc1 | inactive
27 | COc1ccc(C2C=C(c3ccccc3)Nc3nc(NC(C)=O)nn32)cc1 (stereo not drawn) | inactive
28 | CCN1CCN(Cc2c(O)ccc3c(C)c(-c4ccc(OC)cc4)c(=O)oc23)CC1 | inactive
29 | C#CCOCCOCCOCCNc1nc(N2CCN(C(=O)CCCCCCCCCCNC(=O)[C@H](CCCCN)n3cc(C)nn3)CC2)nc(N2CCN(C(=O)CCCCCCCCCCNC(=O)[C@@H]([C@H](C)O)n3cc(C)nn3)CC2)n1 | 22.4 µM (active)
30 | CN1C(=S)N(c2cccnc2)C(=O)/C1=C\c1ccc(N(C)C)cc1 | 20 µM (active)
31 | CCn1cc2nc(SCc3cccc(OC)c3)n(Cc3ccc(Cl)cc3)c(=O)c2n1 | inactive
32 | Cn1c(SC2=CS(=O)(=O)c3ccccc32)nc2ccccc21 | 15.8 µM (active)
33 | CCOc1nc(Nc2ccc([N+](=O)[O-])cc2)nc(NC(C)(C)C)n1 | inactive
34 | CCCS(=O)(=O)N1CCN=C1SCc1ccc(C)cc1 | inactive
35 | CC(C)(C)OC(=O)NCCCCCNC(=O)c1[nH]cnc1C(=O)Nc1cc(Br)ccc1F | 39.8 µM (active)
36 | CCOC(=O)c1cc2c(=O)n3ccccc3nc2n(Cc2ccco2)/c1=N/C(=O)c1cccc(OC)c1 | inactive
37 | Cc1ccc(C2=CC(c3ccccc3)n3ncnc3N2)cc1 (stereo not drawn) | inactive
38 | Cc1cccn2c(=O)c3cc(C(=O)NCC4CCCO4)c(=N)n(C4CCCC4)c3nc12 (stereo not drawn) | inactive
39 | CNc1nc(N)c([N+](=O)[O-])c(NCC2CCCO2)n1 (stereo not drawn) | inactive
40 | CCCCCCc1cc2cc(S(=O)(=O)c3ccc(Cl)cc3)c(=O)oc2cc1O | inactive
41 | CCOC(=O)C1=C(N)Oc2cc(O)ccc2C1c1ccc(F)cc1F (stereo not drawn) | inactive
42 | O=c1c2ccccc2sn1-c1ccc(Cl)cc1Cl | 35.5 µM (active)
43 | O=C(CCCCCn1c(=S)[nH]c2ccc(N3CCOCC3)cc2c1=O)NCc1ccc2c(c1)OCO2 | inactive
44 | Cc1nc(=O)c(-c2ccccc2)c(C)n1-c1ccccc1Cl | inactive
45 | CC(C)(C)N1C(=O)c2ccc(C(=O)Nc3cc(C(=O)O)cc(C(=O)O)c3)cc2C1=O | inactive
46 | CCN(CC)c1cc(C)c2cc(NC(=O)c3cccc(OC)c3)ccc2n1 | 39.8 µM (active)
47 | COC(=O)c1cc(=O)nc(NN=C2c3ccccc3-c3ccccc32)s1 | 14.1 µM (active)
48 | N#Cc1c(N)n(CCNC(=O)c2cccs2)c2nc3ccccc3nc12 | inactive
49 | O=C1NC[C@H](CCCCN2C[C@H](Cc3ccccc3)N(CCc3ccccc3)C(=O)C2=O)N(CCC2CCCCC2)C1=O | 20 µM (active)
50 | O=C(c1cnn(-c2ccccc2)c1)c1ccccc1O | inactive

Row | Structure (SMILES) | Potency
51 | CCOC(=O)Cc1c(C)c2ccc(N(CC)CC)cc2oc1=O | inactive
52 | CCN(CC)CCn1c(=N)n(CC(=O)c2ccc(Br)s2)c2ccccc21 | inactive
53 | O=C(O)C(c1ccccc1)N1C(=O)/C(=C\c2ccc(O)c(O)c2)SC1=S (stereo not drawn) | 39.8 µM (active)
54 | COC(=O)/C=C/c1sc2nc(C)cc(C)c2c1/N=C/N(C)C | inactive
55 | CCc1nnc(NS(=O)(=O)c2ccc(NC(=O)c3cccc(Cl)c3)cc2)s1 | inactive
56 | N=c1n(Cc2ccc(Cl)cc2)c2ccccc2n1CC(O)COc1ccccc1 (stereo not drawn) | 35.5 µM (active)
57 | Cn1c(=O)n(Cc2ccc(Br)cc2)c2ccccc21 | inactive
58 | O=C(Cc1ccccc1C(=O)O)Nc1cccc2ccccc12 | inactive
59 | Cc1nnc2ccc(-c3ccc(NC(=O)c4ccco4)cc3)nn12 | inactive
60 | Cc1cccc(CN2CCN(C(=O)CCl)CC2)c1 | 35.5 µM (active)
61 | C=CCN(CC=C)C(=S)NC(=O)c1ccc(-c2ccccc2)cc1 | 25.1 µM (active)
62 | Cc1cc(C)n(-c2cc(C(C)(C)C)nc3c(-c4ccccc4)cnn23)n1 | inactive
63 | CCCCCCN1C=C/C(=C\C=C(C#N)C#N)c2ccccc21 | 20 µM (active)
64 | CCN(CC)CCNc1ccc(C)c2sc3ccc(O)cc3c(=O)c12 | 33.6 µM (active)
65 | CN1CCC(NCCC(c2ccc(F)cc2)c2ccc(Cl)cc2)CC1 (stereo not drawn) | 25.1 µM (active)
66 | CC1CCN(C(=O)c2ccc3c(c2)C(=O)c2ccccc2-3)CC1 | inactive
67 | N#Cc1ccccc1Cn1cc(/C=C/[N+](=O)[O-])c2ccccc21 | 29.9 µM (active)
68 | COc1ccc(C(=O)OCc2ccc(C)cc2)cc1S(=O)(=O)N1CCOCC1 | inactive
69 | FC(F)(F)c1ccc(Cl)c(-n2c(S)nnc2-c2cc(C3CC3)[nH]n2)c1 | inactive
70 | CCOc1ccc(N(C)S(=O)(=O)c2ccc3ncc(C(=O)NCC(OC)OC)c(O)c3c2)cc1 | inactive
71 | CCOC(=O)C1(CC2CCCCO2)CCN(S(=O)(=O)c2ccc(OC)cc2)CC1 (stereo not drawn) | inactive
72 | Cc1ccc2nc(C)c3c(c2c1)N(c1ccc(F)cc1)CC3 | inactive
73 | CCN(CC)c1ccc(C(=O)c2cnc(/N=C/N(C)C)s2)cc1 | inactive
74 | N=c1c(C(=O)NCc2ccc(F)cc2)cc2c(=O)n3ccccc3nc2n1CC1CCCO1 (stereo not drawn) | inactive
75 | CCOC(=O)C(C(=O)c1ccccc1)C(c1ccccc1)c1nccc2ccccc12 (stereo not drawn) | inactive

Row | Structure (SMILES) | Potency
76 | COc1ccc(Cl)cc1NC(=O)CCS(=O)(=O)c1cccc2nonc12 | inactive
77 | COCCCn1c(=N)c(C(=O)NC2CCCC2)cc2c(=O)n3cc(C)ccc3nc21 | inactive
78 | O=C(/C=C/c1cn(CC(O)CN2CCCCCC2)c2ccccc12)c1ccccc1 (stereo not drawn) | inactive
79 | OCc1ccc(N=Nc2ccccc2)cc1 | inactive
80 | C=CCOc1ccccc1CN(C(=O)CCl)c1ccc2c(c1)OCO2 | 39.8 µM (active)
81 | COc1ccc(OC)c(NC(=O)c2cnc(Nc3ccc(C)c(Cl)c3)c3ccccc23)c1 | inactive
82 | COc1ccc(N2C(=O)/C(=C\NNS(=O)(=O)c3ccc(C)cc3)c3ccccc3C2=O)cc1OC | inactive
83 | N#Cc1ccccc1Cn1cc(/C=N/Nc2ccc([N+](=O)[O-])cn2)c2ccccc21 | inactive
84 | O=C(O)CSCC(=O)NCc1c(Cl)cccc1Oc1ccccc1 | inactive
85 | COc1ccc(NC(=O)C2=CN3CCS(=O)(=O)N=C3C=C2)c(OC)c1 | inactive
86 | COc1cccc(/C=N/n2c(SC)nnc2-c2ccccc2)c1O | inactive
87 | COCCNC(=O)c1c(N)n(CCC2=CCCCC2)c2nc3ccccc3nc12 | inactive
88 | CCOc1ccc(C2CC(c3c(O)oc4ccccc4c3=O)=NN2c2ccccc2)cc1OC (stereo not drawn) | inactive
89 | COc1ccc(CC(=O)N2CCN(c3ccccc3)CC2)cc1 | inactive
90 | N#Cc1ccc(/C=C/C(=O)c2cccnc2)cc1 | 25.1 µM (active)
91 | C/C(=N\Nc1ccc([N+](=O)[O-])cc1)c1cc2ccccc2o1 | inactive
92 | COc1cc(C(=O)N2C(=O)c3cccc(N)c3C2=O)cc(OC)c1OC | inactive
93 | CC(=O)c1ccc(-c2ccc(C(=O)N(C)Cc3nc(O)c4ccccc4n3)o2)cc1 | inactive
94 | CCN1C(N(C)CCc2c[nH]c3ccccc23)=N[C@@H](c2cccc(C(F)(F)F)c2)C(C(=O)OC)=C1C | 31.6 µM (active)
95 | CCOc1ccc2nc3ncccc3c(O)c2c1 | inactive
96 | COc1cccc(C(=O)NC2CCN(CC(=O)NCc3ccccc3F)CC2)c1 | inactive
97 | Brc1cc(Br)c2nc(-c3ccc(N4CCOCC4)cc3)ccc2c1 | inactive
98 | CCN(CC)c1ccc(S(=O)(=O)N(CC)CC)cc1NC(=O)c1cccnc1 | inactive
